The record followed here is PMC6212790, “How bacterial xenogeneic silencer rok distinguishes foreign from self DNA in its resident genome”.

Whole data set: some 33,000 sequences, median “e-score” near -0.037, cut for the highest 2% near 0.34. The sample as a whole holds a higher share of the highest values than the screen did.

The assay addresses T1, GST-Rok (full length) (Bacillus subtilis subsp. subtilis str. …, UniProt O34857 1-191).
T1 sequence: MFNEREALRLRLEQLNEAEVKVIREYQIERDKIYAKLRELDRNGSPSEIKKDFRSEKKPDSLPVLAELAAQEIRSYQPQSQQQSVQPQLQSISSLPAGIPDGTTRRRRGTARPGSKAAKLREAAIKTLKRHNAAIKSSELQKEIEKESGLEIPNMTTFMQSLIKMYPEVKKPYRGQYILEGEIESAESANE
In words: protein binding microarray; Rok is a gene silencer of Bacillus subtilis; high values mean tight binding. To be noted: protein: recombinant; tags: GST (pTH5325, pDEST15-Magic modified); dsDNA, one strand shown. The gist of the method: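 Each has a 25-mer constant primer and a 35-mer variable part from a de Bruijn sequence of order 10, covering every non-palindromic 8-mer at least 32 times (palindromic 16). Preference for each 8-mer is given as a rank-based, unitless enrichment score (E-score). Its range runs from 0.5 (most favored) to −0.5 (most disfavored).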
As to ATAGTCTA, the binding signal amounted to 0.0771 E-score. With ACTGGTGG the figure was -0.172 E-score; with GAAGAAAA, -0.0942 E-score. In the case of AAAATAAT, the binding signal worked out at 0.246 E-score. Next, CTAGTTAC: 0.418 E-score; AATTTATG: 0.283 E-score. Next, ATTTTTAA: -0.0198 E-score. Next, CTACAACC: 0.119 E-score; AACTACGT: 0.306 E-score.

Consider ATAGTATG, for which the binding signal was 0.359 E-score. Next, AATTTATA: 0.435 E-score; CGTAGAAA: 0.359 E-score; GATATATC: 0.39 E-score. GTTACGTA: the binding signal turned out to be 0.169 E-score.

For CTACTATC, the binding signal is 0.323 E-score. With TAAGCCTA the figure was -0.0764 E-score.

For the sequence GCTCCGGA, the binding signal was found to be -0.102 E-score. Next, AAATACGA: 0.118 E-score.

Regarding ATGAGATC, the binding signal came to 0.0598 E-score.

Turning to AGTAATCG, the binding signal was 0.0386 E-score.

For the sequence CGTTACTC, the binding signal stood at -0.0623 E-score.

In the case of CGCATTAA, the binding signal came to 0.0651 E-score. For GAGATATA, the binding signal stood at 0.157 E-score. With CAGCCCGG the figure was -0.158 E-score; with AGCCCTAA, -0.164 E-score; with GAAATCTC, 0.209 E-score. Next, AATATACC: 0.394 E-score. With ATGTATAA the figure was 0.385 E-score.

For GTATATAC, the binding signal was determined as 0.432 E-score.

Regarding AGATATAC, the binding signal was 0.238 E-score. GCTCCTAC: the binding signal was found to be -0.158 E-score. Next, AACTATCA: 0.417 E-score; CGGGCAGC: -0.142 E-score.

As for ACGAAACA, the binding signal is 0.0691 E-score. With ATACGATC the figure was 0.0843 E-score. For ATTCTACG, the binding signal amounted to 0.18 E-score.

Regarding ATATAATC, the binding signal is 0.152 E-score. Next, CTTTATAC: 0.226 E-score; AATAATGT: 0.222 E-score.

CATTACCG: the binding signal came to 0.00887 E-score. Next, GGGTAGAC: -0.127 E-score; ATCTACCA: 0.48 E-score. With AACGACCG the figure was -0.0771 E-score. With ATTCACCC the figure was 0.0731 E-score; with TGTAGTAA, 0.349 E-score. On to AAAACTAT, for which the binding signal was determined as 0.433 E-score. With CAACTTTC the figure was 0.15 E-score. Next, AAAGCATT: -0.0355 E-score. With GAAATACA the figure was 0.184 E-score.

With CGCTATCA, the binding signal came to 0.0965 E-score. With ATTTATAG the figure was 0.398 E-score; with CTCGAGCA, -0.112 E-score; with AAACTCTT, 0.188 E-score.

In the case of CGTGGTAG, the binding signal was determined as 0.295 E-score. Next, AGTGACAG: -0.0878 E-score; CTGTAGTA: 0.243 E-score. Next, ATGGCTTA: 0.0565 E-score; GATAGCGA: 0.106 E-score; GAGTTGAA: 0.00685 E-score. As for CTACTGTA, the binding signal was 0.343 E-score. Next, ACTTATAA: 0.28 E-score. For ACGAACGA, the binding signal came out at -0.116 E-score. With ATAAATTC the figure was 0.221 E-score; with GATCTACC, 0.382 E-score; with ATCGGTCA, 0.0381 E-score. Next, GTATATGA: 0.216 E-score; AGATATCG: 0.218 E-score; ACCATGCG: -0.0629 E-score. Take GTGACGGA: the binding signal was -0.136 E-score. Next, ATAAATAC: 0.276 E-score; AATGGTAT: 0.309 E-score; GAGTTATA: 0.222 E-score. With CCTAGTTA the figure was 0.209 E-score; with CAGTATAA, 0.312 E-score; with TACTAGAA, 0.375 E-score. On to CCAAATAG, for which the binding signal was -0.0889 E-score.

As to ATGATAGA, the binding signal amounted to 0.342 E-score. Next, CGATAGAA: 0.344 E-score; ATACATAA: 0.316 E-score. With ACAGTGTA the figure was 0.268 E-score. With GATACTAC the figure was 0.278 E-score; with ATTAGTAG, 0.321 E-score; with GTTATTTA, 0.197 E-score.

CTTCTACC: the binding signal was 0.327 E-score. For the sequence AGGACTAC, the binding signal was -0.0384 E-score. Next, ATAGAGAT: 0.0483 E-score; AGTAGGTG: 0.174 E-score. Next, GATATTAA: 0.365 E-score; AATAATAA: 0.364 E-score; GGAGGTGA: -0.124 E-score.

Turning to TTATTGAA, the binding signal came to -0.0458 E-score. Consider ATCTAGCA, for which the binding signal came out at 0.339 E-score. Next, AGTAAATC: 0.262 E-score. As for GGATCTTA, the binding signal amounted to 0.0165 E-score. For ACCATGCT, the binding signal stood at -0.182 E-score. Regarding TACCTAAA, the binding signal stood at 0.37 E-score. With AGCTACTA, the binding signal was 0.291 E-score. Consider GAATAGTA, for which the binding signal worked out at 0.285 E-score.

Regarding GTGGCAAC, the binding signal amounted to -0.17 E-score. With ATAAAATA the figure was 0.426 E-score; with ACAATATA, 0.298 E-score. Next, ATAGTAAT: 0.392 E-score; CTTACTCA: -0.0171 E-score; TAAGGTAA: 0.0381 E-score. As to CGAGGTCC, the binding signal stood at -0.0704 E-score. Regarding AGTATATG, the binding signal is 0.264 E-score.

Turning to AAAGTCGA, the binding signal is -0.0163 E-score. Next, GAAACCGA: -0.119 E-score.

Consider CCGAATTA, for which the binding signal is 0.235 E-score.

Consider AAGTTGAT, for which the binding signal stood at 0.0883 E-score. Consider GCATTTAA, for which the binding signal was 0.115 E-score. With ACTAGACC the figure was -0.00464 E-score; with CACTTATA, 0.329 E-score. Next, CTTTCTAA: 0.162 E-score. With ATTAAGTA the figure was 0.347 E-score; with AGATAGAT, 0.386 E-score.

With TATAACGA, the binding signal is 0.245 E-score. Next, AAGTTCAT: 0.147 E-score; AGATAGAC: 0.108 E-score; CAAAAAAC: 0.0394 E-score. Take AGAATATA: the binding signal worked out at 0.296 E-score. Next, CGTAGCTC: 0.0159 E-score. With TCTCTGCA the figure was 0.0197 E-score; with ACCTACAT, 0.271 E-score. With TAAATACA the figure was 0.333 E-score; with CGTAGTAC, 0.202 E-score. With ACTAGTCT, the binding signal stood at 0.248 E-score. Next, AACGTTAT: 0.216 E-score. Next, ATAGATAG: 0.34 E-score; ATAATTAC: 0.385 E-score. Consider ACTAATAG, for which the binding signal was 0.227 E-score. With CCGGCTGA the figure was -0.0957 E-score; with CTCTACTA, 0.216 E-score.

Consider ATTCTATA, for which the binding signal amounted to 0.247 E-score. With CTATTATA the figure was 0.366 E-score; with CATATATC, 0.25 E-score; with ATGTACCA, 0.342 E-score. For the sequence AACGACTC, the binding signal came to -0.0273 E-score. With ATTAACCG the figure was 0.0492 E-score; with CCTAAACC, -0.152 E-score; with TGCGGGAA, -0.19 E-score. As for GCAGATAC, the binding signal amounted to 0.0143 E-score. With GCTCGAAC the figure was -0.0353 E-score; with AATATATG, 0.33 E-score; with ACTATATG, 0.267 E-score.

Turning to ATAATACC, the binding signal came out at 0.174 E-score. Next, ACACTAAA: 0.174 E-score.

Consider CATTTCTA, for which the binding signal is 0.288 E-score.

For GTAATGGA, the binding signal worked out at 0.266 E-score. Turning to CTCCCAAC, the binding signal is -0.0944 E-score. In the case of TACTACAA, the binding signal stood at 0.357 E-score. With CAAACTCC the figure was -0.0836 E-score; with CAGTGGAA, 0.0127 E-score; with ATCTACAG, 0.26 E-score. With GAGCCCAA the figure was -0.192 E-score. Next, GCCGTTAA: -0.0418 E-score; AACTACGC: 0.201 E-score; GAGAACAA: -0.119 E-score.

TAGCTAAA: the binding signal amounted to 0.214 E-score. CGAACTAC: the binding signal was 0.358 E-score. With AAATGCTC the figure was -0.142 E-score; with AGAACATG, 0.223 E-score; with GAAGACTC, -0.114 E-score. With ATTTCTAC the figure was 0.408 E-score; with GAATTCCA, 0.0902 E-score; with CTCTAGTA, 0.119 E-score. Next, GGTAGACA: 0.0655 E-score. In the case of CGTATGGA, the binding signal came to 0.128 E-score. Turning to AACACCGT, the binding signal was 0.146 E-score. With ACATCGGA the figure was 0.06 E-score.

As to CTCAACTA, the binding signal was 0.13 E-score. With CTATCTAA the figure was 0.264 E-score.
